The values below come from PubChem BioAssay AID504861 (Broad Institute, 2011).

Out of some 1,200 compounds screened, about 290 (24%) were called active. Another 3% or so got no clear call; they are omitted. Not all results are given here. Measured potencies and affinities stand elsewhere. Unmarked numbers belong to inactive results.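 Rule for the calls: active = compounds lowering cell viability signal with fitted half-maximal concentration at most ten times their highest tested concentration; inconclusive = flat fit with 30 to 70% signal loss, or poor fit; inactive = the rest.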

This assay is described as follows: cytotoxicity in HEK293T cells – cell-based, CellTiter-Glo luminescence, cherry-picks, cytotoxicity control for LMP1 NF-kB inhibitor project, dose response (AID 504861). Particulars: HEK293T viability, CellTiter-Glo ATP luminescence, 48 h; series mostly up to 26 µM; activity change, negative = cytotoxicity: at the top concentration. A general note: ATP-based viability assays read luminescence as a measure of living cells.
Consider `O=S(=O)(N/N=C/c1ccccc1F)c1ccccc1`, for which the “activity change, negative = cytotoxicity” value is 10.4%.
With `Cc1cc(N2CCOCC2)c2c(N)c(Br)cc(C)c2n1`, the “activity change, negative = cytotoxicity” value is -2.56%.
With `C=CCn1c(=O)/c(=C/c2ccc(Cl)cc2)s/c1=C(\C#N)c1nnc2n1CCCCC2`, the “activity change, negative = cytotoxicity” value was 4.2%.
Consider `NC(=O)CC(NC(=O)c1ccccc1)c1ccc(NC2CCN(Cc3ccccc3)CC2)c([N+](=O)[O-])c1` (stereo unspecified), for which the “activity change, negative = cytotoxicity” value is -1.78%.
With `C=CCN1CCN(C(CC(C)C)c2nnnn2CCOC)CC1` (stereo unspecified) the figure was 10.7%.
The same measure for `O=C(CCS(=O)(=O)c1ccccc1)Nc1nccs1`: 4.41%; for `CCC(C)(C)NC(=O)C(c1ccc(F)cc1)N(CCOC)C(=O)CCC(=O)Nc1nccs1` (stereo unspecified): -8.1%.
The same measure for `CCC(=O)OC1c2ccccc2C(=O)N1Cc1ccccc1` (stereo unspecified): 3.57%; for `COc1ccc(S(=O)(=O)N2CCN(CC(=O)Nc3cc(OC)cc(OC)c3)CC2)cc1`: 9.62%; for `COC(=O)C1=C(C(=O)c2ccccc2)C(c2ccccc2)n2nnnc2N1` (stereo unspecified): 5.26%.
In the case of `O=C(CN1C(=O)CCOc2ccccc21)Nc1ccc(Cl)c(S(=O)(=O)N2CCOCC2)c1`, the “activity change, negative = cytotoxicity” value was -1.24%.
With `CCCCCCCCOC(=O)/C=C/c1c(C)[nH]c(=O)[nH]c1=O` the figure was 4.83%.
For `Cc1c(NC(=O)c2cc(-c3cccs3)nc3ccccc23)c(=O)n(-c2ccccc2)n1C`, the “activity change, negative = cytotoxicity” value is -9.52%.
For `Cn1cccc1/C=C1\CC(C(C)(C)C)C/C(=C\c2cccn2C)C1=O` (stereo unspecified), the “activity change, negative = cytotoxicity” value is 5.18%.
With `O=C(c1ccc(COc2ccccc2Cl)o1)N1CCCC1` the figure was 3.19%.
With `COC(=O)CN(c1ccccc1F)S(=O)(=O)c1ccc(C)cc1` the figure was 1.16%; with `CCCCCCNC(=O)O[C@]12C[C@@H](C(=O)OC)[C@@H](C(=O)OC)C[C@@]1(O)CN(S(=O)(=O)c1ccc(C)cc1)C2`, 3.74%.
With `COc1ccc(-c2[nH]ncc2-c2ccc3c(c2)OCCO3)c(O)c1` the figure was 5.3%.
On to `N#CC1=C(N)OC2=C(C(=O)CCC2)C12C(=O)N1CCCc3cccc2c31` (stereo unspecified), for which the “activity change, negative = cytotoxicity” value was 18.7%.
With `COC(CNC(=O)c1ccc(N2CCC3(CC2)OCCO3)c([N+](=O)[O-])c1)OC` the figure was 21.8%.
Turning to `COc1ccc(C)cc1S(=O)(=O)N(CC(=O)Nc1cc([N+](=O)[O-])ccc1C)c1ccc(C)c(C)c1`, the “activity change, negative = cytotoxicity” value is 14.1%.
The same measure for `Cc1cc(C(=O)COC(=O)c2cccc(NS(C)(=O)=O)c2)c(C)n1CC1CCCO1` (stereo unspecified): -1.07%; for `O=C(O)c1cccc(NC(=O)c2cn(-c3ccccc3)nc2-c2ccc(F)cc2)c1`: -2.08%; for `Cc1ccc(C(=O)Nc2ncc3c(Cl)cccc3n2)cc1`: -4.06%.
With `CCn1c(CCNC(=O)c2ccc(OC)cc2)nnc1SCc1ccc(Cl)cc1Cl` the figure was -1.26%; with `CC(C)(C)c1ccc(-c2noc(CCC(N)=O)n2)cc1`, 4.9%; with `CCOC(=O)c1cn2nc(N3CCCC3)ccc2n1`, -3.72%.
The same measure for `S=C(NN=C1C2CC3CC(C2)CC1C3)Nc1ccccc1`: 7.44%; for `O=C(Nc1cccc(Cl)c1)Nc1cccc(C(=O)O)c1`: 4.19%; for `Cc1ccc(NC(=O)C(=O)Nc2ccccn2)cc1`: -1.38%.
`Cc1ccc(NC(=S)NCc2cccs2)cc1`: the “activity change, negative = cytotoxicity” value was 6.68%.
With `CNC1(C)[C@H]2CC[C@H](C2)C1(C)C` (stereo partly specified) the figure was -0.979%; with `CC(=O)c1cccc(NC(=O)Nc2ccc(C(=O)N3CCOCC3)cc2)c1`, -7.4%; with `CCCCCc1ccc(-c2ccc(/C=C/C(=O)O)cc2)nc1`, -2.31%.
As for `COc1ccc(-c2nc(C)ncc2-c2ccccc2)c(O)c1`, the “activity change, negative = cytotoxicity” value was -3.21%.
As to `Cc1ccc(N(Cc2cc3ccccc3[nH]c2=O)C(=O)c2ccco2)c(C)c1`, the “activity change, negative = cytotoxicity” value was 7.35%.
Turning to `O=C(O)c1cccc(Nc2ccnc(Nc3cccc(C(=O)O)c3)n2)c1`, the “activity change, negative = cytotoxicity” value was -5.64%.
As for `CCN(C(=O)CSc1nnc(Nc2cccc(C)c2C)s1)C1CCS(=O)(=O)C1` (stereo unspecified), the “activity change, negative = cytotoxicity” value was 15.3%.
The same measure for `COc1ccc(-c2nc(CN3CCC(C(=O)N4CCOCC4)CC3)c(C)o2)cc1C`: -0.49%.
Turning to `Cc1cc(C)c2sc(NC(=O)C3CC3)nc2c1`, the “activity change, negative = cytotoxicity” value was 4.24%.
With `CCOC(=O)Oc1c(OC)cc(C(=O)O[C@@H]2C[C@@H]3CN4CCc5c([nH]c6cc(OC)ccc56)[C@H]4C[C@@H]3[C@H](C(=O)OC)[C@H]2OC)cc1OC` the figure was -5.9%; with `Nc1ccn([C@@H]2O[C@H](CO)[C@@H](O)[C@@H]2O)c(=O)n1`, 0.472%.
The same measure for `Cc1cc(N2CCCC2=O)cc(C)c1S(=O)(=O)Nc1c(C)nn(C)c1C`: 1.46%; for `Cn1cccc1-c1cc(C(=O)N2CCc3c([nH]c4ccccc34)C2c2ccccn2)[nH]n1` (stereo unspecified): -10.6%.
With `COc1ccc(-c2oc3ncnc(NCCN4CCOCC4)c3c2-c2ccc(OC)cc2)cc1` the figure was 2.98%; with `CSc1nc(C)nc2c1c(=O)n(C)c(=O)n2C`, 8.38%; with `Cc1ccc(/C=C/c2nc3ccccc3s2)s1`, -11.8%.
On to `Cn1cc(CC(=O)NCCCN2CCCC2)c2ccccc21`, for which the “activity change, negative = cytotoxicity” value was 3.13%.
Regarding `CCc1cc(Cl)c(OC)c(C(=O)NC[C@@H]2CCCN2CC)c1O`, the “activity change, negative = cytotoxicity” value was -6.38%.
With `c1ccc2c3c([nH]c2c1)C(C1CCCCC1)N(Cc1ncc[nH]1)CC3` (stereo unspecified) the figure was 1.16%.
The same measure for `Cc1ccc(C(=O)Nc2sc(Cc3ccc4c(c3)OCO4)c(C)c2C(N)=O)cc1`: 6.6%; for `Cn1ncc(Cl)c1C(=O)NC1CCCC1`: 7.6%; for `O=C(Nc1ccc(N2CCOCC2)cc1)c1cnccn1`: 1.13%.
With `CCN(CC)c1ccc(NC(=O)c2cccc(F)c2)c(C)c1` the figure was 1.9%; with `COc1ccccc1N1CCN(CCCNC(=O)C2CCCN(c3ncnc4c3nc3n4CCCCC3)C2)CC1` (stereo unspecified), -8.21%.
For the molecule `CNC(=O)c1[nH]cnc1C(=O)N[C@@H](CCCCNC(=O)OC(C)(C)C)C(=O)OC(C)(C)C`, the “activity change, negative = cytotoxicity” value was 1.6%.
With `CCOC(=O)c1c(-n2cccc2)sc2c1CCCC2=O` the figure was 7.85%; with `Cc1ccccc1C(=O)c1c[nH]c(C(=O)NCc2ccco2)c1`, 12.1%.
Take `O=c1c2cnn(-c3ccccc3)c2nc(-c2cccs2)n1-c1ccc(Cl)cc1`: the “activity change, negative = cytotoxicity” value is -3.75%.
With `Cc1ccc(OCC(=O)NNC(=S)NC(=O)C2CCCCC2)c(C)c1`, the “activity change, negative = cytotoxicity” value was -1.86%.
With `N#Cc1c(NC(=O)CCCC(=O)O)sc2c1CCCCC2` the figure was 7.69%.
Take `COC(=O)CCNc1ccc2c(c1)OCCO2`: the “activity change, negative = cytotoxicity” value is -7.17%.
The same measure for `COc1ccc(C(=O)OCC(=O)c2c[nH]c3ccccc23)cc1OC`: 0.68%; for `Clc1ccc(-c2nnc(NC3=NCCCCC3)o2)cc1`: -3.14%.
The same measure for `O=C(O)c1ccc(-n2cncn2)c([N+](=O)[O-])c1`: 0.957%; for `CN(C)c1ccnc2sc(C(N)=O)c(N)c12`: 2.86%; for `Cc1ccc(CNC(=O)C2CCN(S(=O)(=O)c3c(C)noc3/C=C/c3ccco3)CC2)cc1`: 2.54%.
Turning to `Cc1nc(N)nc(SCc2ccc([N+](=O)[O-])cc2)c1N`, the “activity change, negative = cytotoxicity” value is 11.7%.
As to `COc1cc(/C=N/NC(=O)c2cccc(S(=O)(=O)N3CCOCC3)c2)cc(OC)c1O`, the “activity change, negative = cytotoxicity” value is -1.07%.
The same measure for `COc1cc(C(=O)Oc2ccccc2/C=N/NC(=O)c2ccc(C)c(Cl)c2)cc(OC)c1OC`: 2.62%; for `CCCCCC(=O)NC(=S)Nc1ccc(Br)cc1C`: 5.46%; for `O=C(N/N=C/c1cccc(O)c1)c1ccc2c(c1)OCCO2`: 1.25%.
For `Cc1cccc(C)c1NC(=O)CN(C)C(=O)c1ccc(-c2cccc(C(F)(F)F)c2)o1`, the “activity change, negative = cytotoxicity” value is -5.78%.
Turning to `COCCNC(=O)C(=O)NCC1OCCN1C(=O)c1ccc(Cl)cc1` (stereo unspecified), the “activity change, negative = cytotoxicity” value is 8.08%.
Consider `COC(=O)c1ccc(/C=C(/NC(=O)c2ccccc2)C(=O)N2CCOCC2)cc1`, for which the “activity change, negative = cytotoxicity” value is 1.26%.
For `Cc1ccc(N=c2c([N+](=O)[O-])nn(-c3ccc4c(c3)OCCO4)n2O)cc1F`, the “activity change, negative = cytotoxicity” value was 23.8%.
The same measure for `COc1ccc(C(=O)NC(=S)NNC(=O)c2ccc3ccccc3n2)cc1`: 1.74%; for `CC(=O)Nc1ccc(OCC(O)CNC(C)C)cc1` (stereo unspecified): 5.57%.
Turning to `COc1ccc(-c2cnc(NCc3cc4c(cc3[N+](=O)[O-])OCO4)n2C)cc1`, the “activity change, negative = cytotoxicity” value was 6.75%.
The same measure for `Cc1ccc(-n2c(C)c([N+](=O)[O-])c3ccc(O)c(CN(C)C)c32)cc1`: -4.92%.
The same measure for `O=C(Nc1ncccc1O)c1ccc(S(=O)(=O)NCc2ccco2)cc1`: -2.08%; for `O=C(/C=C/Nc1ccc(Br)cc1F)c1ccccc1`: -4.86%; for `Cc1ccsc1/C=N/NC(=O)c1ccc2c(c1)OCCO2`: -4.75%.
The same measure for `CC(=O)c1c(C)[nH]c(C(=O)Nc2ccc(C)cn2)c1C`: 5.29%; for `CN(C)c1cccc(C(=O)N/N=C/c2ccccc2F)c1`: -0.047%; for `COc1ccccc1C=NN=Cc1ccccc1O`: 5.09%.
For the molecule `CCc1nnc(NC(=O)c2ccc(S(=O)(=O)N3CCOCC3)cc2)s1`, the “activity change, negative = cytotoxicity” value was 5.76%.
On to `CCCn1c(C)cc(C(=O)COC(=O)c2ccc[nH]c2=O)c1C`, for which the “activity change, negative = cytotoxicity” value is 3.28%.
The same measure for `CCn1c2ccccc2c2cc(/C=C(/C#N)C(N)=S)ccc21`: -9.81%; for `Oc1c(N=NC(=S)Nc2ccccc2F)c2ccccc2n1Cc1cccc(Cl)c1`: 2.68%.
`COC(=O)C1=C(C)N(c2cc(C)cc(C)c2)/C(=C/c2ccc(O)cc2)C1=O`: the “activity change, negative = cytotoxicity” value was 0.245%.
The same measure for `COC(=O)/C=C/C(=O)Nc1cccc(C(F)(F)F)c1`: 9.97%; for `O=C(CN1CCN(S(=O)(=O)c2ccc(F)cc2)CC1)Nc1cccc(C(F)(F)F)c1`: 3.31%; for `CCOc1ccc(C(=O)Nc2nnc(SCC(=O)NCC3CCCO3)s2)cc1` (stereo unspecified): 10.5%.
As for `CN=C1S/C(=C\c2ccc(O)c(Br)c2)C(=O)N1C`, the “activity change, negative = cytotoxicity” value is 6.54%.
For `CC(=O)O[C@H]1CC[C@@]2(C)C(=CC[C@H]3[C@@H]4CC[C@H](C(C)=O)[C@@]4(C)CC[C@@H]32)C1`, the “activity change, negative = cytotoxicity” value is -0.254%.
The same measure for `NC(=O)C1(Nc2ccc([N+](=O)[O-])cc2)CCCC1`: -8.21%; for `Cc1ccccc1Cn1c(O)c(N=NC(=S)Nc2ccccc2F)c2ccccc21`: 8.25%.
With `CCOc1ccc(NC(=O)Cn2cc(C(=O)CC)c3ccccc32)cc1` the figure was 9.94%; with `COc1cccc(C(=O)Nc2nc3ccccc3[nH]2)c1`, -10.2%; with `O=C(O)c1ccc(N/N=C/c2ccc3ncccc3c2)cc1`, 18.4%.
With `O=C(CSc1nc2ccccc2c(=O)n1CCCN1CCOCC1)Nc1ccc(Br)cc1` the figure was 5.39%; with `CC(C)(C)c1ccc(C(=O)Nc2nnc(SCC(=O)NCC3CCCO3)s2)cc1` (stereo unspecified), 6.78%; with `CCC(Oc1ccccc1)C(=O)NC1CCSC1=O` (stereo unspecified), 11.1%.
With `O=C(NC1CCCCC1)N1CCN(c2ccc([N+](=O)[O-])cc2)CC1`, the “activity change, negative = cytotoxicity” value is -5.64%.
With `CCOC(=O)c1sc2nc(C)nc(NCc3ccccc3)c2c1C` the figure was -0.055%.
